Shiga toxin inh = inhibitors of Shiga toxin in Vero cells | 9.2% of 290,000 active | Vero cells, Shiga toxin protein synthesis inhibition reporter | inhibition, % at 38.7 µM | AID 2315; in the data active means inhibition mostly above about 28%, no sharp cut-off; inactive means mostly below about 43%; further: 0% is about no effect
LmPK inhibitor = inhibitors of Leishmania mexicana pyruvate kinase; Q27686; purified LmPK, Kinase-Glo ATP luminescence, 1 h; Potency, µM (highest dose often 57.5 µM), without a hit: top-dose activity change, negative = inhibition, actives largely listed as inhibitors; 0.37% of 290,000 active; further: potency means the concentration at half of the fitted maximal effect; on the % scale 0 is the no-effect control and ±100 the full control effect
Target sequence (Q27686 whole entry, looked up): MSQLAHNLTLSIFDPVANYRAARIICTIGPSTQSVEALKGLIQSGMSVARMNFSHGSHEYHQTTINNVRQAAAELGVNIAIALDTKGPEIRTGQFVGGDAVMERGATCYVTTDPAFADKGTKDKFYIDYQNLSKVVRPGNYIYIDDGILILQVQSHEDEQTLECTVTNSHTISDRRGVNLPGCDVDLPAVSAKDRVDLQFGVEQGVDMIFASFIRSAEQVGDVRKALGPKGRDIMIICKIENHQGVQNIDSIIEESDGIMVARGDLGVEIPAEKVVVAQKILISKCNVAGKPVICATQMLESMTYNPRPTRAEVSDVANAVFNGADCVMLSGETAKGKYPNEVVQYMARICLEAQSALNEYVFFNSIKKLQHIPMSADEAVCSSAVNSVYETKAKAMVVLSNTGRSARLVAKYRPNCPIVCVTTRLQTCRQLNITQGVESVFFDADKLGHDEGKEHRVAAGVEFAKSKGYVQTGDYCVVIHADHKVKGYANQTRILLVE
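qHTS format; LmPK 0.1 nM; substrates PEP 0.5 mM and ADP 0.1 mM. One-hour room-temperature incubation, then coupled luciferase luminescence; 0.5 nM enzyme wells mark activation.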
NS1 function inh = influenza NS1 inhibition; Potency, µM (series often up to 46.1 µM), for the others: at the highest dose activity, positive = more growth; 0.4% of 270,000 active; AID 2326; calls by dose curve; further: potency means the concentration at half of the fitted maximal effect; actives are rising curves; nearly all actives have a fitted effect of over 50% in size
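S. cerevisiae expressing influenza A NS1, grown in glucose, washed, then diluted 1:100 into pH 6.0 -URA galactose medium with 23 nl compound. Growth recovery read as OD600; NS1-free strain serves as control.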
Giardia FBPA inh = blocks Giardia fructose-bisphosphate aldolase activity. AID 2451. A8B2U2. Potency, µM (highest dose often 59.6 µM), inactives show at the highest dose activity, negative = inhibition, actives largely listed as inhibitors. purified Giardia FBPA. 0.71% of 290,000 active; further: potency means the concentration at half of the fitted maximal effect; on the % scale 0 is the no-effect control and ±100 the full control effect; nearly all actives have a fitted effect of over 55% in size
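Giardia FBPA (40 nM reagent) was preincubated 10 min at RT with compound (up to 57.5 uM final), then substrate plus GAPDH/TPI/NAD/arsenate coupling system with diaphorase/resazurin was added; resorufin fluorescence (525/598 nm) was read after 20 min.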
Cycloheximide cs = counter-screen hit for Shiga toxin inhibitors, cycloheximide. cell reporter, cycloheximide protein synthesis inhibition counterscreen. 12% of 300,000 active. max response, %; in the data active means max response mostly above about 13%, no sharp cut-off; inactive means mostly below about 14%; further: read at 38.3 µM for the half of the compounds with a filed dose; 0% is about no effect
Active calls of the source: *; i = inactive; ? = inconclusive; . = no result shown; [ ] = another dose, or the depositor's remark. The list is not random: actives were taken first. Their share in the collection is about 14%. Unless noted, the call rests on the fitted dose curve; in most records, active means well fitted curve in the direction sought with a large enough effect; inconclusive means small, poorly fitted or top-dose-only effect, or another doubt; inactive means no such curve, though single readings can be large; an effect the other way counts as inactive or inconclusive.

SMILES | Shiga toxin inh | LmPK inhibitor | NS1 function inh | Giardia FBPA inh | Cycloheximide cs
COc1ccc(C)cc1NC(=S)NC12CN3CN(CN(C3)C1)C2 | -3 | -2% | 5% | -26% | 6
COc1c2c(cc3c1C(c1c(O)c4ccccc4oc1=O)N(C)CC3)OCO2 (stereo not drawn) | . | . | . | -7% | .
NCCCCCN | -6 | . | . | -1% | -2
Clc1ccccc1Cc1noc(CN2CCSCC2)n1 | 40 | 1% | 1% | -2% | 12*
COC(OC)[C@@H](C)[C@H](OC)[C@@H](C)[C@H](OC)c1ccccc1 | . | . | . | -2%[12.9 µM] | .
Cc1nc(C(=O)NC2CCOCC2)sc1C1(C)CC(c2ccccc2)=NO1 (stereo not drawn) | 22 | 3% | -4% | 2% | 11*
CC(=O)c1cc(C#N)c(SCC(=O)O)nc1C | -7 | -5% | -5% | 0% | -5
CC(=O)Cc1nsc(Nc2ccc(F)cc2)n1 | 65* | -1% | . | 6% | 22
COC(=O)C1=C(C)N(Cc2ccc3c(c2)OCO3)C(=O)C1 | -9 | 2% | 8% | 0% | -6
O=C(NC1CC1)C1CCN(C(=O)c2ccc(Cl)cc2Cl)CC1 | -16 | -10% | -2% | 15% | -8
CC(=O)OCC(=O)N1N=C(c2ccc3ccccc3c2)CC1c1ccccc1 (stereo not drawn) | 67 | -10% | . | 0% | 33*
COc1cccc(CN(CC(=O)NC2CCCC2)C(=O)c2csnn2)c1 | -8 | -1% | 4% | 3% | -1
C/C(=N\NC(=O)c1ccc2c(c1)OCO2)c1ccc2c(c1)OCO2 | 62* | -3% | . | 2% | 35*
COc1cccc(NC(=O)c2c(C)nn(-c3ccccc3)c2Cl)c1 | 31 | 2% | -34% | -5% | 19*
Cc1cccc(NC(=O)c2onc3c2CCCC3)n1 | 23 | 13µM* | -10% | -3% | 33*
O=C1C(=O)N(CCCN2CCOCC2)C(c2cccs2)/C1=C(/O)c1ccc2c(c1)OCO2 (stereo not drawn) | 16 | -12% | -2% | 1% | 29*
CCCCCC(=O)NC(=S)Nc1ccc(N2CCCCC2)c(Cl)c1 | -25 | -2% | -1% | 4% | -6
COc1cccc(-n2ccnc2SCC(=O)Nc2ccccc2)c1 | -1 | -9% | -79% | -18% | 8
CC(/C=C1\SC(=O)N(CC(=O)Nc2ccc(O)cc2)C1=O)=C\c1ccccc1 | 40* | 2% | ? | 11% | 29
CCOc1ccc(-c2cc(C(=O)Nc3ccc4c(c3)OCCO4)c3ccccc3n2)cc1 | 52* | -16% | -3% | -3% | 23*
CN(C)c1ccc(NC(=O)C(=O)NCCOc2ccccc2)cc1 | 19 | 14% | . | 4% | 4
CC(=O)Nc1cc(NC(C)=O)cc(C(=O)OCC(=O)Nc2ccc(S(=O)(=O)NC3=NCCCCC3)cc2)c1 | -6 | -1% | -11% | . | -4
CCOCCCNC(=O)Cn1cnc2c(cnn2-c2ccc(C)c(C)c2)c1=O | 14 | 0% | 1% | -2% | 7
CCCCc1ccc(NC(=O)CC(C)C)cc1 | 66* | -3% | -35% | -7% | 29*
CC(C)(C)Cc1nnc(NC(=O)CSc2ccccc2)s1 | 14 | -5% | 22% | 10% | 13*
SMILES | Shiga toxin inh | LmPK inhibitor | NS1 function inh | Giardia FBPA inh | Cycloheximide cs
Clc1ccc2nc(N3CCCCC3)[nH]c2c1 | 80* | -23% | -11% | -18% | 37*
O=C(NCCN1CCCCC1)Nc1ccccc1Cl | 10 | 3% | 19% | 6% | -1
CCNc1ncc2ncc(=O)n(Cc3cccs3)c2n1 | . | . | . | 1% | .
CN(c1nc2ccccc2[nH]c1=O)C1CCCCC1 | 13 | -3% | -9% | 3% | 9
O=C(CSc1nnnn1Cc1ccccc1)Nc1ccc2c(c1)OCCO2 | 65 | -4% | -9% | 8% | 23*
CNc1ccc(C(=O)Oc2cc(O/N=[N+](\[O-])N(C)C)c([N+](=O)[O-])cc2[N+](=O)[O-])cc1 | 73* | . | . | ? | 40*
CCN(CC)c1ccc(/C=N/NC(=O)c2c[nH]c3ccccc23)cc1 | 40* | -2% | -5% | -1% | 35*
CC(=O)n1cc(/C=N/NC(=O)c2ccccc2O)c2ccccc21 | 66* | 3% | 5% | 18% | 26*
Cc1ccc(C)c(OCC(=O)O/N=C(\N)c2cccnc2)c1 | 49 | 0% | -38% | 3% | 19*
CCOC(=O)C1=C(C)N(CC(C)C)C(=O)/C1=C\c1ccc(OCC(=O)Nc2ccccc2)cc1 | -1 | 2% | 29% | 3% | 12
Cc1cc(C)c2c(N)c(-c3nc4ccccc4[nH]3)sc2n1 | 81* | 8% | -58% | -13% | 45*
C=CCNC(=S)Nc1sc2c(c1C(N)=O)CCCC2 | 56 | -2% | 0% | ? | 15*
CN(Cc1ccon1)C(=O)c1ccc2nc(Cc3cccc(Cl)c3)oc2c1 | 5 | 3% | -8% | -3% | 22
CCOc1ccccc1N(C)S(=O)(=O)c1ccc2c(c1)N(C(C)=O)CCO2 | -12 | -9% | -4% | . | -1
CCn1c(SCC(=O)N2CCCC2)nnc1-c1ccco1 | -11 | -4% | 18% | 9% | -2
Nc1ccc2nc(N3CCOCC3)sc2c1 | 140* | ? | . | ? | 41*
Cc1ccc(-c2nc3sc4c(c3c(=O)n2N)CCCC4)cc1 | 38 | -15% | 7% | 1% | 59*
CCNC(=S)N(CCO)Cc1cc2cc3c(cc2[nH]c1=O)OCO3 | . | 31% | -7% | -9% | -2
O=C(CSc1ccc2ccccc2n1)Nc1ccc(N2CCOCC2)cc1 | 49* | -2% | . | -13% | 31*
O=C(COc1ccc2c(c1)OCO2)NC12CC3CC(CC(C3)C1)C2 | 44* | 0% | -28% | 1% | 17*
Cc1ccc(OCC(=O)NCc2ccccn2)c(Br)c1 | 78* | 1% | -16% | 6% | 31*
O=c1cc(-c2ccncc2)oc2ccccc12 | 23 | 2% | -49% | 8% | 10
COc1ccccc1C(=O)N(Cc1ccc(Cl)cc1)C1CCS(=O)(=O)C1 (stereo not drawn) | -6 | -8% | 0% | . | -4
CCn1cc(C(=O)NCCCOC(C)C)c(=O)c2cc(S(=O)(=O)N3CCC(C)CC3)ccc21 | -2 | 6% | 22% | -2% | -6
Nc1ccc(N=Nc2c(S(=O)(=O)O)cc3ccccc3c2S(=O)(=O)O)cc1 | . | . | 0% | . | .
CCCCOc1ncnc2c1[nH]c1ccc(OCC)cc12 | 9 | 0% | -10% | 7% | 12
CC1(C)Cc2nc3nc(SCC(=O)Nc4ccccc4)nc(N)c3cc2CO1 | -3 | -1% | 8% | 1% | 13
C[C@H]1[C@H](C)CC[C@]2(C=O)CC[C@]3(C)C(=CC[C@@H]4[C@@]5(C)C[C@@H](O)[C@H](O)[C@@](C)(CO)[C@@H]5CC[C@]43C)[C@H]12 | 11 | . | . | 4% | -7
CCC(=O)NCCc1nc2cc(NC(=O)c3cccs3)ccc2n1C | 48* | 2% | . | -1% | 17*

Screening data deposited in PubChem by National Center for Advancing Translational Sciences (NCATS).
